20 molecules from PubChem BioAssay can be followed below.

The structures appear in SMILES notation. A number with no mark means an inactive call. For some of these results: Results with a measured potency or affinity are listed apart. Activity calls are given as the source filed them. Unless noted, no rule for the calls is given here.

Test [1] is described as follows: antimalarial activity against Dd2 strain (AID 2302;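 active = growth inhibition above 50% at the single 2 µM test dose, taken to imply half-maximal potency below 2 µM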;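 also: 0% = DMSO untreated growth and 100% = chloroquine plus artemisinin killed control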). To be noted: P. falciparum Dd2 in RBCs, LDH growth readout, 72 h; at 2 µM; active compounds read high.
The nature of test [2]: HepG2 cytotoxicity, primary screen, cytotoxicity control for P. falciparum antimalarial project, cell-based, ATP luminescence (AID 2303;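 active = inhibition above 50%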;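 also: 0% = DMSO wells and 100% = digitonin-killed cells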). To be noted: HepG2 viability, 24-48 h, at 10 µM, active compounds read high.
The target in test [3] is L-lactate dehydrogenase (Plasmodium falciparum (isolate CDC / Honduras)) (UniProt Q27743). In words: PfLDH activity inhibition – cell lysate, 3D7 strain, counter-screen for P. falciparum growth inhibition project (AID 2304).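 Also: 0% = vehicle and 100% = reference inhibitor.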 To be noted: P. falciparum 3D7 crude extract, LDH APAD/NBT absorbance; at 2 µM; active compounds read high. (The purpose of a counterscreen is to sort out artefacts and off-target activity.)

Test [4] is described as follows: inhibition of 3D7 malaria parasite growth – strain 3D7 (AID 2306).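 Also: 0% = DMSO wells and 100% = chloroquine plus artemisinin control wells.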 To be noted: P. falciparum 3D7 erythrocytic growth, LDH absorbance, 72 h; at 2 µM; active compounds read high.
Test [5] concerns the target Calcium-dependent protein kinase 1 (Plasmodium falciparum (isolate 3D7)) (UniProt P62344). In words: PfCDPK1 kinase inhibitors, biochemical, TCAMS library (AID 1159585; cut-off not given, nearly all actives have IC50 up to about 0.98 µM;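 also: inhibitors leave more ATP so luminescence rises with inhibition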). To be noted: recombinant PfCDPK1, Kinase-Glo ATP depletion luminescence. For orientation: In Kinase-Glo more light means more ATP remaining.
Test [6] addresses Plasmodium falciparum protein kinase 6 (PK6, PF3D7_1337100) (UniProt Q8IDW1). In words: PfPK6 kinase inhibitors, biochemical, TCAMS library (AID 1159586). To be noted: recombinant PfPK6, Kinase-Glo ATP depletion luminescence.
In test [7] the target is Protein kinase 7 (PK7), Plasmodium falciparum 3D7 (PF3D7_0213400) (UniProt Q7YTF7). In words: inhibition of Plasmodium PK7 catalytic activity – biochemical, TCAMS antimalarial set, Kinase-Glo luminescence (AID 1159587). To be noted: recombinant PfPK7, Kinase-Glo ATP depletion luminescence.
The target of test [8] is Calcium-dependent protein kinase 4 (Plasmodium falciparum (isolate 3D7)) (UniProt Q8IBS5). The test can be described thus: PfCDPK4 kinase inhibitors, biochemical, TCAMS library (AID 1159588; cut-off not given, nearly all actives have IC50 up to about 0.91 µM). To be noted: recombinant PfCDPK4, Kinase-Glo ATP depletion luminescence.
Sequence of Calcium-dependent protein kinase 4 (Plasmodium falciparum (isolate 3D7)) (Q8IBS5 whole entry, looked up): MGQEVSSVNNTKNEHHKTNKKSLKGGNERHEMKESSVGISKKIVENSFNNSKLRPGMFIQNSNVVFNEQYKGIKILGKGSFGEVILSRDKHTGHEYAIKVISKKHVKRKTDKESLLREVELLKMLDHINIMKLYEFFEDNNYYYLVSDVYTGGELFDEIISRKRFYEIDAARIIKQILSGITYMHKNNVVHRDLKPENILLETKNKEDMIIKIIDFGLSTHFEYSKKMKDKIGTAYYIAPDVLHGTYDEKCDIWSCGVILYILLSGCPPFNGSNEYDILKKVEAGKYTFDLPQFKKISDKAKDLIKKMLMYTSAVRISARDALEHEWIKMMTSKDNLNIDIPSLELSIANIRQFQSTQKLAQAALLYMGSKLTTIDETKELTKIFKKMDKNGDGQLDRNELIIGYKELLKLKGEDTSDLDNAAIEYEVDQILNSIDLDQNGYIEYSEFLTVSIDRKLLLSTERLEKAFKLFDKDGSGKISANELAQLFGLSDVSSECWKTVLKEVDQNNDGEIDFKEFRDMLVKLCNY

Sequence of Calcium-dependent protein kinase 1 (Plasmodium falciparum (isolate 3D7)) (P62344 whole entry, looked up): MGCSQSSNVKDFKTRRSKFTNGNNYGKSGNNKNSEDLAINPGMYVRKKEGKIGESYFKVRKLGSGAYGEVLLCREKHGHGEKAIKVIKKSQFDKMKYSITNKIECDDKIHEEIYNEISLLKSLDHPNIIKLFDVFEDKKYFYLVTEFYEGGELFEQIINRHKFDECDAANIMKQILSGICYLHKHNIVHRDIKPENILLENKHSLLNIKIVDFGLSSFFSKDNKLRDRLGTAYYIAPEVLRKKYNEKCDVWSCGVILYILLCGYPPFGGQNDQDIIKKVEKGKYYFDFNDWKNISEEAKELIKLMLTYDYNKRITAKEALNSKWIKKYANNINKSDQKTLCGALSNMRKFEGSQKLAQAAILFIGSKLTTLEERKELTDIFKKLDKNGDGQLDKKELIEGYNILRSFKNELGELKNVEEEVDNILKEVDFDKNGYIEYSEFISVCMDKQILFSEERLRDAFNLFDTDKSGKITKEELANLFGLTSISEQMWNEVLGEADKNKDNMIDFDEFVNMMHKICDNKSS
Sequence of Protein kinase 7 (PK7), Plasmodium falciparum 3D7 (PF3D7_0213400) (Q7YTF7 1-343): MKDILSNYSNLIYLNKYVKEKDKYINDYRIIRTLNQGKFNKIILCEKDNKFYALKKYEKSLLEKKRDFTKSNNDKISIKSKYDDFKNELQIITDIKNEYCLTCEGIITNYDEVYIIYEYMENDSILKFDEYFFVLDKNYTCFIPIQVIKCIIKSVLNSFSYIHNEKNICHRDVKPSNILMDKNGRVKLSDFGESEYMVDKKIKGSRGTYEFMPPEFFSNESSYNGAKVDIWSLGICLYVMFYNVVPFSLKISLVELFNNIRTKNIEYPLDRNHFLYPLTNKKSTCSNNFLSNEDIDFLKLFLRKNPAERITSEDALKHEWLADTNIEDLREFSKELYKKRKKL
Sequence of Plasmodium falciparum protein kinase 6 (PK6, PF3D7_1337100) (Q8IDW1 1-305): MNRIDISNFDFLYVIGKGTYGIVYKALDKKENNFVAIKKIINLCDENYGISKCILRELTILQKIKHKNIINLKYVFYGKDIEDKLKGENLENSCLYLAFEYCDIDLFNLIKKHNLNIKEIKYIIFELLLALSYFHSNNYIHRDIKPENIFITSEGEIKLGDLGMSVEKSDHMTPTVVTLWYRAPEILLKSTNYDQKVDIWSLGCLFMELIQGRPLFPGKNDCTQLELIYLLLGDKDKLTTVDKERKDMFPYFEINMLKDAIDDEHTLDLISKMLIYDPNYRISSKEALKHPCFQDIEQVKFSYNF
Sequence of L-lactate dehydrogenase (Plasmodium falciparum (isolate CDC / Honduras)) (Q27743 whole entry, looked up): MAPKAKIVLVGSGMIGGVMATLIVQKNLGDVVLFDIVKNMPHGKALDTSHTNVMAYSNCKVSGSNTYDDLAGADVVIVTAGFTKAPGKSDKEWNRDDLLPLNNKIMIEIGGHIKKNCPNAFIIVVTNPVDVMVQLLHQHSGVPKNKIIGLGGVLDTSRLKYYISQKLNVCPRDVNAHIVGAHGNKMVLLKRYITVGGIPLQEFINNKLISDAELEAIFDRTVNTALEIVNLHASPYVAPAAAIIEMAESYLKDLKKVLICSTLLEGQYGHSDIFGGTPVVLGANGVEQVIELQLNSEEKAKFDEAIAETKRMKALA

`Cc1cc(N[C@@H](Cc2ccccc2)C(=O)Nc2ccccc2)nc(NCCc2ccccc2)n1`: the growth inhibition is 87% (active) in test [1] and 101% (active) in test [4]. Further, the inhibition (commonly the drop in the measured response relative to a control, in per cent) was 8% in test [2] and 3% in test [3]. In addition, the result in test [5], in test [6], in test [7] and in test [8] was inactive.

As to `COC(=O)c1cccc(NC(=O)NC2CCN(c3ccnc(NCc4ccc(F)cc4)n3)CC2)c1`, the growth inhibition in test [1] is 39%; in test [4], 93% (active). In addition, the inhibition in test [2] was 29%; in test [3], 5%. The result in test [5], in test [6], in test [7] and in test [8] was inactive.

With `O=C(NCCc1cccc(F)c1)c1ccc(N2CCN(c3ccncc3)CC2)cn1`, the growth inhibition in test [1] was 7%; in test [4], 94% (active). For the same molecule, the inhibition is 4% in test [2] and -3% in test [3]. For the same molecule, the outcome in test [5], in test [6], in test [7] and in test [8] was inactive.

Consider `Oc1c(Cl)cc(Nc2nccc(Nc3ccc(Oc4ccccc4)cc3)n2)cc1Cl`, for which the growth inhibition was 26% in test [1] and 99% (active) in test [4]. Further, the inhibition in test [2] is 8%; in test [3] it was -5%. For the same molecule, the result in test [5], in test [6], in test [7] and in test [8] was inactive.

Take `Cc1cccc2[nH]c(-c3cccc(-c4cccc(NC(=O)CN5CCN(C)CC5)c4)c3)nc12`: the figures for the growth inhibition in test [1] and in test [4] were 99% (active) and 101% (active), respectively. The inhibition was 76% (active) in test [2] and -1% in test [3]. The result in test [5], in test [6], in test [7] and in test [8] was inactive.

In the case of `Cc1ccc(OCCCCON2C(N)=NC(N)=NC2(C)C)cc1C`, the growth inhibition is 97% (active) in test [1] and 94% (active) in test [4]. Moreover, the inhibition was 61% (active) in test [2] and -3% in test [3]. In addition, the outcome in test [5], in test [6], in test [7] and in test [8] was inactive.

As for `Nc1c(Cl)cc(C(O)CNCCCCCCCCCc2ccccn2)cc1Cl` (stereo not given), the growth inhibition in test [1] was 83% (active); in test [4], 98% (active). In addition, the inhibition in test [2] was 9%; in test [3] it was 2%. The outcome in test [5], in test [6], in test [7] and in test [8] was inactive.

For the molecule `CCOC(=O)NC1=NC(C)(C)N(OCc2ccc(Cl)c(Cl)c2)C(NC(=O)OCC)=N1`, the growth inhibition in test [1] was 4%; in test [4], 98% (active). Also, the inhibition in test [2] was 65% (active); in test [3] it was 2%. In addition, the outcome in test [5], in test [6], in test [7] and in test [8] was inactive.

`COc1ccccc1-n1c(SCC(=O)Nc2ccccc2F)nc2cccnc21`: the growth inhibition is 88% (active) in test [1] and 96% (active) in test [4]. The values for the inhibition in test [2] and in test [3] were -21% and 0%, respectively. The outcome in test [5], in test [6], in test [7] and in test [8] was inactive.

With `CCN(CC)CCCCCNc1c2ccc(Cl)cc2nc2ccc(OC)cc12`, the growth inhibition in test [1] and in test [4] was 99% (active) throughout. Also, the values for the inhibition in test [2] and in test [3] were 96% (active) and 4%, respectively. For the same molecule, the result in test [5], in test [6], in test [7] and in test [8] was inactive.

On to `O=C(NCCCCN1CCC(c2ccc([N+](=O)[O-])cc2)CC1)c1ccc(NC(=O)c2ccc(Cl)cc2)cc1`, for which the growth inhibition in test [1] is 55% (active); in test [4] it was 100% (active). For the same molecule, the inhibition is 15% in test [2] and 2% in test [3]. Besides, the outcome in test [5], in test [6], in test [7] and in test [8] was inactive.

For the molecule `N#Cc1cncc(-c2nc3c(N4CCC(Cc5ccccc5)CC4)cccc3n2CCNCc2ccccc2)c1`, the growth inhibition in test [1] and in test [4] was 99% (active) in each case. Also, the inhibition in test [2] was 2%; in test [3], -1%. Besides, the outcome in test [5], in test [6], in test [7] and in test [8] was inactive.

On to `Cc1cccc2[nH]c(-c3ccc(-c4cccc(CN5CCN(c6ccncc6)CC5)c4)cc3)nc12`, for which the figures for the growth inhibition in test [1] and in test [4] were 99% (active) and 101% (active), respectively. Also, the values for the inhibition in test [2] and in test [3] were 50% (active) and 7%, respectively. For the same molecule, the result in test [5], in test [6], in test [7] and in test [8] was inactive.

Take `COc1ccc(CN2CCC(NCc3ccc(C(F)(F)F)cc3)CC2)cc1`: the growth inhibition was -1% in test [1] and 97% (active) in test [4]. For the same molecule, the inhibition was 37% in test [2] and 2% in test [3]. Besides, the outcome in test [5], in test [6], in test [7] and in test [8] was inactive.

Take `CCN(CC)CCOC(=O)c1ccc(NC(=O)c2cc(-c3ccc(C)cc3)nc3ccccc23)cc1`: the growth inhibition in test [1] is 12%; in test [4], 97% (active). For the same molecule, the inhibition in test [2] is 22%; in test [3], -4%. For the same molecule, the result in test [5], in test [6], in test [7] and in test [8] was inactive.

Regarding `C=CCOc1ccc(-c2c(C)[nH]c(C)c(Br)c2=O)cc1`, the growth inhibition is 96% (active) in test [1] and 98% (active) in test [4]. The inhibition in test [2] was 5%; in test [3], -3%. Moreover, the outcome in test [5], in test [6], in test [7] and in test [8] was inactive.

With `Cc1cccc2[nH]c(-c3ccc(-c4cccc(C(=O)NCCN5CCCC5)c4)s3)nc12`, the growth inhibition in test [1] is 2%; in test [4], 94% (active). Besides, the inhibition in test [2] is 22%; in test [3], 4%. Further, the outcome in test [5], in test [6], in test [7] and in test [8] was inactive.

In the case of `CN(C)c1ccc(C(c2ccc(N(C)C)cc2)c2cc([N+](=O)[O-])ccc2Cl)cc1`, the growth inhibition in test [1] was 67% (active); in test [4], 96% (active). The inhibition in test [2] is 0%; in test [3], 7%. Besides, the outcome in test [5], in test [6], in test [7] and in test [8] was inactive.

Consider `CCCc1cc(NC2CCN(C)CC2)nc(Nc2cccc(OC)c2)n1`, for which the growth inhibition in test [1] is 28%; in test [4] it was 100% (active). The inhibition in test [2] was 31%; in test [3], -3%. Moreover, the outcome in test [5], in test [6], in test [7] and in test [8] was inactive.

As for `Cc1cc(NCCC(=O)Nc2ccccc2)nc(NCCc2cccs2)n1`, the growth inhibition in test [1] was 20%; in test [4], 99% (active). The inhibition in test [2] was 26%; in test [3], 0%. Besides, the outcome in test [5], in test [6], in test [7] and in test [8] was inactive.
